The panel holds about 83,000 compounds, 20% with a hit somewhere; the sample as a whole holds those more often.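 Plates (96-well) were seeded with cells, treated with compound at one concentration, and incubated for 48 hours before percent growth was determined.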 Unmarked numbers belong to inactive results. Active and inactive are the calls of the source. How the source made its calls: active means growth percent below 10; inactive means the rest.
How the values were obtained:
Test in all cases: NCI-60 one-dose screen, 48 h (100 = growth as untreated, 0 = no growth, -100 = all killed)
Settings in all cases: 10 µM
SK-MEL-2 melanoma = tested on: SK-MEL-2 melanoma
EKVX NSCLC = tested on: EKVX NSCLC
SN12C renal = tested on: SN12C renal
UO-31 renal = tested on: UO-31 renal
TK-10 renal = tested on: TK-10 renal
ACHN renal = tested on: ACHN renal
CAKI-1 renal = tested on: CAKI-1 renal
A498 renal = tested on: A498 renal
CCRF-CEM leukemia = tested on: CCRF-CEM leukemia
MOLT-4 leukemia = tested on: MOLT-4 leukemia

Structure (SMILES) | growth (SK-MEL-2 melanoma) | growth (EKVX NSCLC) | growth (SN12C renal) | growth (UO-31 renal) | growth (TK-10 renal) | growth (ACHN renal) | growth (CAKI-1 renal) | growth (A498 renal) | growth (CCRF-CEM leukemia) | growth (MOLT-4 leukemia)
O=C(NO)c1ccc(CNc2nc(-c3ccccc3)c3ccccc3n2)cc1 | -20.4% (active) | 15.6% | -0.363% (active) | -18.8% (active) | -17.2% (active) | -74.2% (active) | -4.81% (active) | -42.4% (active) | 15% | 12.3%
COc1ccc(-c2ccc(/C=N/NC(=O)c3[nH]c4ccc(Br)cc4c3-c3ccccc3)s2)cc1 | 106% | 110% | 74.9% | 86.4% | 127% | 106% | 94.8% | 131% | 88% | 87.6%
O=C(c1ccc(Cl)cc1)C1[C@H](c2ccc(Br)cc2)[C@@H](c2ccccc2)NC12C(=O)Nc1ccc(Cl)cc12 (stereo not given in full) | -77.7% (active) | -47.8% (active) | -92.5% (active) | -29.2% (active) | -17.4% (active) | -17.2% (active) | -92.7% (active) | -16.9% (active) | -17% (active) | -28.8% (active)
COc1ccc(C(=O)/C=C/c2cc(F)cc(C(F)(F)F)c2)cc1S(N)(=O)=O | 12.8% | 7.02% (active) | -69.1% (active) | -92.7% (active) | -12.4% (active) | -100% (active) | -85.7% (active) | 88.2% | 4.86% (active) | 1.63% (active)
COc1ccc2[nH]c(=O)c(CSc3ccc(Nc4nccc(-c5ccc(Cl)cc5)n4)cc3)cc2c1 | 94.3% | 86.8% | 83.7% | 85.5% | 124% | 90.3% | 76.3% | 141% | 96.7% | 84.4%
N#Cc1ccc(-c2nn(-c3ccc(C(=O)O)cc3)cc2CNc2ccc(Cl)cc2)cc1 | 96.2% | 67.8% | 82.2% | 61.8% | 108% | 74.6% | 71.2% | 111% | 77.5% | 68.8%
O=C(Nc1ccc(I)cc1)Nc1nc2ccc([N+](=O)[O-])cc2s1 | -91% (active) | -93% (active) | -97.7% (active) | -100% (active) | -92% (active) | -100% (active) | -100% (active) | -91.6% (active) | -81.1% (active) | -58.1% (active)
COc1ccc(CN2[C@@H](C(=O)NCc3ccc(C(=O)NO)cc3)Cc3c([nH]c4ccccc34)[C@@H]2C2CC2)cc1 | 12.2% | 28.9% | 29% | 40.5% | 8.46% (active) | 35.5% | 22.5% | -5.06% (active) | 15% | 11%
COc1cc2oc(-c3cccc(C(=O)Nc4ccc(Cl)cc4)c3)cc(=O)c2c(OCCNC(=O)CNC(=O)OC(C)(C)C)c1OC | 78.4% | 64.7% | 53.5% | 49.7% | 83.9% | 61.3% | 34.2% | 118% | 49.4% | 41.1%
CC(=O)Nc1ccc(-n2cnc3cc(-c4ccc(O)cc4)ccc32)cc1F | 36.3% | 60.6% | 21.5% | 20.7% | 49.2% | 20.4% | 17.9% | 72.4% | 8% (active) | -0.0266% (active)
N#Cc1ccc(-c2nn(-c3ccc(C(=O)O)cc3)cc2CNc2cc(Cl)cc(C(F)(F)F)c2)cc1 | 8.11% (active) | 22.8% | 18.4% | 25% | 63.5% | 17.3% | 20.8% | 39.8% | 5.2% (active) | 6.25% (active)
CCOc1ccc(/C=N/NC(=O)Cn2nc(Cc3ccccc3)c3onc(C)c3c2=O)cc1 | 3.12% (active) | 23.9% | 8.3% (active) | -2.49% (active) | 25.6% | 6.42% (active) | 12% | -6.43% (active) | 86.6% | 79.6%
CS(=O)(=O)Nc1ccc(-c2ccc3c(c2)ncn3-c2ccc(NC(=O)Nc3ccc(Br)cc3)cc2)cc1 | -52.1% (active) | -0.46% (active) | 14.2% | 2.62% (active) | 25.7% | 4.12% (active) | 2.14% (active) | -17% (active) | -14.9% (active) | -18.4% (active)
Cc1ccc(/C(N)=N/c2sc(-c3ccccc3)nc2-c2ccccc2)cc1 | 90.7% | 74.2% | 77.8% | 69.9% | 100% | 76.3% | 59.8% | 91.1% | 26.7% | 51.5%
COc1ccc(N(C)c2cc(C#N)nc3ccccc23)cc1N | 4.88% (active) | 20.5% | 5.85% (active) | 20.6% | 76.7% | 23.5% | 26.1% | 113% | 5.77% (active) | 15.4%
CN(CCO)c1oc(-c2ccccc2)nc1[P+](c1ccccc1)(c1ccccc1)c1ccccc1 | -33.8% (active) | 18.1% | -3.43% (active) | 74.3% | 24% | 56.3% | 59.7% | -7.19% (active) | 9.94% (active) | 13.4%
C/C(=N\NC(N)=S)c1ccc(Nc2nc(SC(C)C)nc(-c3ccccc3)c2C#N)cc1 | 89.3% | 75.9% | 63.5% | 77.5% | 98.1% | 58.3% | 74.6% | 123% | 76.3% | 77.5%
CN(C)c1ccc(/C=C/c2nc3ccccc3c(=O)n2CC(=O)Nc2ccccc2)cc1 | 71.4% | 63.6% | 39% | 54.3% | 95% | 18.8% | 24.4% | 70.5% | 90% | 79.5%
CCOC(=O)C(Cc1ccccc1)N1C(=O)/C(=C/N2N=C(c3ccc(OC)cc3)CC2c2ccc3ccccc3c2)SC1=S (stereo not given) | -64.1% (active) | -7.27% (active) | 8.88% (active) | 16.2% | 24.8% | 23.2% | 24.8% | -13.3% (active) | 5.96% (active) | 4.16% (active)
O=C(Nc1nc2ccccc2s1)c1ccc(Br)cc1 | 96.1% | 63.5% | 89.9% | 76.1% | 104% | 94.8% | 91.1% | 115% | 85.6% | 74.3%
O/N=C(\CSc1nnc(-c2c[nH]c3ccccc23)n1-c1ccccc1)c1ccc(Cl)cc1 | 20.1% | 2.05% (active) | -16.2% (active) | 34.4% | -23.2% (active) | 3.34% (active) | -10.7% (active) | 83.7% | -5.19% (active) | -7.37% (active)
CN1CCCN(Cc2ccc(C(=O)Nc3cccc(Nc4ccc5c(O)cccc5n4)c3)cc2C(F)(F)F)CC1 | -76.5% (active) | -87% (active) | -86.1% (active) | -56.1% (active) | -65.3% (active) | -74.7% (active) | -85.3% (active) | 61.8% | 8.39% (active) | 9.64% (active)
COc1cc(/C=C/C(=O)c2ccc(S(=O)(=O)NCCNc3nc(Nc4ccc(F)cc4)nc(N(C)C)n3)cc2)cc(OC)c1OC | 98.4% | 48.4% | -32.1% (active) | 40.2% | 66.3% | -49% (active) | 20.1% | 81.3% | 8.16% (active) | 8.5% (active)
Cc1ccc(/C(CSc2nnc(-c3c[nH]c4ccccc34)n2-c2ccccc2)=N/O)cc1 | 62.7% | 28.3% | -36.7% (active) | 6.45% (active) | -65.1% (active) | -61.7% (active) | -27.4% (active) | 91.9% | -35% (active) | -27.8% (active)
OCCCNc1oc(-c2ccccc2)nc1[P+](c1ccccc1)(c1ccccc1)c1ccccc1 | -34.1% (active) | 14.3% | -0.273% (active) | 69.8% | 20.9% | 51% | 58.6% | 22.5% | 10.5% | 6.77% (active)
CCOc1ccc(/C=N/NC(=O)Cn2nc(Cc3ccc([N+](=O)[O-])cc3)c3onc(C)c3c2=O)cc1 | 51.9% | 16.3% | 11.2% | -48.1% (active) | -12.2% (active) | -68% (active) | -9.88% (active) | 45.1% | 89.3% | 75.7%
